Several values for one entry are separate records, joined by “and”; a condition that tells them apart may be missing. Identical values can stand only once. Results filed as inconclusive are left out. Where a structure was tested more than once in an assay, its records may differ in their call. Activity calls are given as the source filed them. Unless noted, calls follow the shape of the dose curve; as a rule, active = well fitted curve in the direction sought with a large enough effect in the repeat runs; inconclusive = weak or mixed curves; inactive = no such curve, though single readings can be large; an effect the other way counts as inactive or inconclusive.
How the values were obtained:
[1] = biological target: Luciferin 4-monooxygenase (Photinus pyralis) (UniProt P08659); assay: qHTS assay to identify small molecule inhibitors of firefly luciferase (AID 1224835); also: series mostly up to about 120 µM; nearly all actives have a fitted effect of over 25% in size
Summary of the method: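 Inhibition of purified Photinus luciferase is measured by luminescence. Substrate levels (D-luciferin, ATP) sit at their KM values. Each compound is tested in a concentration series.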

[2] = qHTS assay to identify small molecule agonists of the constitutive androstane receptor (CAR) signaling pathway - cell viability counter screen (AID 1224836); also: nearly all actives have a fitted effect of over 45% in size; also: potency is read from the fitted curve at half-maximal effect
Summary of the method: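 23 h treatment, 37 C, 5% CO2. Cell line: HepG2 stably expressing hCAR with a CYP2B6-2.2kb construct. Co-treatment: PK11195, 0.75 uM final. Read-out: CellTiter-Fluor fluorescence intensity.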

[3] = qHTS assay to identify small molecule antagonists of the constitutive androstane receptor (CAR) signaling pathway - cell viability counter screen (AID 1224837); also: nearly all actives have a fitted effect of over 45% in size; also: potency is read from the fitted curve at half-maximal effect
Summary of the method: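 Viability was measured with CellTiter-Fluor in a HepG2 line carrying stably transfected hCAR and a CYP2B6-2.2kb construct. Cells were exposed for 23 hr at 37 C to 15 compound concentrations with 50 nM CITCO as agonist.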

[4] = qHTS assay to identify small molecule antagonists of the estrogen related receptor signaling pathway with the pleiotropic PPARgamma coactivator (PGC) from Tox21 10K library - cell viability counter screen (AID 1224840; active = well fitted cell-killing curve with a large enough effect in the repeat runs, not every such curve was filed as active; also: nearly all actives have a fitted effect of over 40% in size; also: potency is read from the fitted curve at half-maximal effect)
Summary of the method: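 Multiplexed viability counter screen in the PGC/ERR cell line: cells treated with DMSO-dissolved compounds for 17.5 hours at 37 C, then viability measured as CellTiter-Fluor fluorescence.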

[5] = qHTS assay to identify small molecule agonists of the hypoxia (HIF-1) signaling pathway - cell viability counter screen (AID 1224844; calls by dose curve; also: nearly all actives have a fitted effect of over 50% in size; also: potency is read from the fitted curve at half-maximal effect)
Summary of the method: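 Cytotoxicity was measured in parallel with the HRE-driven beta-lactamase readout: after 17 hrs of compound exposure at 37C, HRE-bla ME-180 cells received CellTiter-Glo and luminescence was recorded 30 min later.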

[6] = qHTS assay to identify small molecule antagonists of the estrogen related receptor signaling pathway with the pleiotropic PPARgamma coactivator (PGC) from Tox21 10K library (AID 1224841; call rule not given here; also: actives are mostly falling curves and most rising ones were filed inactive; nearly all actives have a fitted effect of over 50% in size; also: potency is read from the fitted curve at half-maximal effect)
Summary of the method: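 Steps: plate 2,000 PGC/ERR cells per well; incubate 6 h at 37 C with 5% CO2; transfer compounds from DMSO stocks by pin tool; incubate 18 h at 37 C; add One-Glo; measure luminescence 30 min later.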

[7] = qHTS assay to identify small molecule agonists of the estrogen related receptor signaling pathway with the pleiotropic PPARgamma coactivator (PGC) from Tox21 10K library (AID 1224842); also: nearly all actives have a fitted effect of over 15% in size
Summary of the method: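 Luminescence from One-Glo (30 min, room temperature) measured after PGC/ERR cells had 18 h at 37 C with pinned compound (23 nL in DMSO). Cells had been seeded at 2,000 per well and pre-incubated 6 h.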

[8] = biological target: Thyrotropin receptor (Homo sapiens) (UniProt P16473); assay: qHTS assay to identify small molecule agonists of the thyroid stimulating hormone receptor (TSHR) signaling pathway (AID 1224843; calls by dose curve; also: nearly all actives have a fitted effect of over 45% in size; also: potency is read from the fitted curve at half-maximal effect)
Summary of the method: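 Agonist activity read as cAMP rise via d2/cryptate HTRF competition, 1 h room-temperature detection, in HEK293 cells expressing TSHR. Fifteen-point titrations, each run in triplicate, with a 30 min room-temperature incubation beforehand.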

[9] = biological target: Nuclear receptor subfamily 1 group I member 3 (Homo sapiens) (UniProt Q14994); assay: qHTS assay to identify small molecule antagonists of the constitutive androstane receptor (CAR) signaling pathway (AID 1224838);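 also: HepG2 cells stably expressing hCAR with CYP2B6 luciferase reporter stimulated by CITCO; nearly all actives have a fitted effect of over 40% in size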
Summary of the method: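 Antagonist mode used CITCO at a final 50 nM to activate CAR in human hepatoma HepG2 cells carrying stable hCAR and a 2.2 kb CYP2B6 promoter-luciferase construct. Compounds were tested at 15 concentrations over 24 h, with luminescence as the end point.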

[10] = biological target: Nuclear receptor subfamily 1 group I member 3 (Homo sapiens) (UniProt Q14994); assay: qHTS assay to identify small molecule agonists of the constitutive androstane receptor (CAR) signaling pathway (AID 1224839); also: series mostly up to about 92 µM; nearly all actives have a fitted effect of over 15% in size
Summary of the method: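 Compounds tested at 15 concentrations on HepG2 cells stably harbouring hCAR and CYP2B6-2.2kb reporter constructs, co-treated with PK11195 (0.75 uM final), 24 h at 37 C; luminescent reporter signal quantified.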

Measured: Potency

Luciferin 4-monooxygenase (Photinus pyralis), sequence (P08659 whole entry, looked up): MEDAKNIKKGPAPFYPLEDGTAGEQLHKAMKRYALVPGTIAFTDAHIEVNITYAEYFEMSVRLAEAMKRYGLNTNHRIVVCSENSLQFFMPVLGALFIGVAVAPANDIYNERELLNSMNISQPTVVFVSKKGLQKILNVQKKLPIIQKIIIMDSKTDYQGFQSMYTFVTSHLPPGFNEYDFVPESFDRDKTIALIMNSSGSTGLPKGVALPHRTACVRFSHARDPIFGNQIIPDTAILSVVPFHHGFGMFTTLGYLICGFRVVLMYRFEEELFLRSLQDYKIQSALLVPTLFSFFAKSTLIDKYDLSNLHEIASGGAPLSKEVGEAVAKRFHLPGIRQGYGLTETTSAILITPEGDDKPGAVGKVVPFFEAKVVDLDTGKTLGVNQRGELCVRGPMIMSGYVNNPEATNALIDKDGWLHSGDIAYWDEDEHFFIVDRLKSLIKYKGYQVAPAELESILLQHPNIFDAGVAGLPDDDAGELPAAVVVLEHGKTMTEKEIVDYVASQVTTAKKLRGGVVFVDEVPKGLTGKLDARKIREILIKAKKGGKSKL
Nuclear receptor subfamily 1 group I member 3 (Homo sapiens), sequence (Q14994 whole entry, looked up): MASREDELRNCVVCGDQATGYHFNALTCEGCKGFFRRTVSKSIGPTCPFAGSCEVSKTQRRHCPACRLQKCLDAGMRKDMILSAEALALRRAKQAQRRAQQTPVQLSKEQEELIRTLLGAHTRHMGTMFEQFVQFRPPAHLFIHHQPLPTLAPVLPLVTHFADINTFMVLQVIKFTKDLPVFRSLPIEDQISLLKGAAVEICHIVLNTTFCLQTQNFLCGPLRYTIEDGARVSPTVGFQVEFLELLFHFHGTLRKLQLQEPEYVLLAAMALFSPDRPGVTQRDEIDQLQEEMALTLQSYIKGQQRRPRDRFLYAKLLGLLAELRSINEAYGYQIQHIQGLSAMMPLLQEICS
Thyrotropin receptor (Homo sapiens), sequence (P16473 whole entry, looked up): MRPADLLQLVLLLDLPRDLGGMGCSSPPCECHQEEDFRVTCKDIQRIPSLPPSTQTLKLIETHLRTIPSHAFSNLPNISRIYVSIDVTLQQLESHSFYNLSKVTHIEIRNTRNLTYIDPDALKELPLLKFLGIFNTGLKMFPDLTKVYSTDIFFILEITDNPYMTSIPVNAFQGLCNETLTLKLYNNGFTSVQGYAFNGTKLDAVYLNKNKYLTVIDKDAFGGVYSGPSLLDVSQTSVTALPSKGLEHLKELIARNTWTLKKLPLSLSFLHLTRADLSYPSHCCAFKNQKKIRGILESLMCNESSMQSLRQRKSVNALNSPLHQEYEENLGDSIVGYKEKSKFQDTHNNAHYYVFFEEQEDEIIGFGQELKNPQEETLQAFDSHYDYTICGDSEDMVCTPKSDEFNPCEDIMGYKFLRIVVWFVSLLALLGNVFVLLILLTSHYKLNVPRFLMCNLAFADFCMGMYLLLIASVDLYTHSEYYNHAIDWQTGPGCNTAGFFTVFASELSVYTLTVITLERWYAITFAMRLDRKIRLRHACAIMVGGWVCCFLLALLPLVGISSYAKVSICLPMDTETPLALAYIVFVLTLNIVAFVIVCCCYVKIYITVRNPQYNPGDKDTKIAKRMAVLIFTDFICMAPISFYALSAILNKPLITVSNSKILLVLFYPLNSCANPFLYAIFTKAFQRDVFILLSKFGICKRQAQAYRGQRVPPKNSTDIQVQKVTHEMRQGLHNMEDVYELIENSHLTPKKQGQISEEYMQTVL

CCC(=O)O[C@H]1[C@H](O[C@@H]2[C@@H](C)[C@H](O[C@H]3C[C@@](C)(OC)[C@@H](O)[C@H](C)O3)[C@@H](C)C(=O)O[C@H](CC)[C@@](C)(O)[C@H](O)[C@@H](C)C(=O)[C@H](C)C[C@@]2(C)O)O[C@H](C)C[C@@H]1N(C)C
25.8 µM (active) and inactive: [5]
inactive: [1] | [2] | [3] | [4]

CCCCCC1C(=O)CCC1CC(=O)OC (stereo not given)
not listed: [9] | [10]
inactive: all other assays above

CC1(C)O[C@@H]2C[C@H]3[C@@H]4C[C@H](F)C5=CC(=O)C=C[C@]5(C)[C@@]4(F)[C@@H](O)C[C@]3(C)[C@]2(C(=O)CO)O1
inactive: [1] | [2] | [3] | [4] | [8] | [5]

NC[C@H](O)c1ccc(O)c(O)c1
inactive: [1] | [2] | [3] | [4] | [5]

CN1CCOCC1
not listed: [1] | [8]
inactive: all other assays above

O=C(CCCN1CCC(O)(c2ccc(Cl)cc2)CC1)c1ccc(F)cc1
inactive: [8] | [5]
54.5 µM (active) and inactive: [4]
active: [2] 61.1 µM | [3] 54.5 µM

CC(=O)O[C@]1(C(C)=O)CC[C@H]2[C@@H]3C=C(C)C4=CC(=O)CC[C@]4(C)[C@H]3CC[C@@]21C
active: [6] 24.3 µM
not listed: [9] | [10]
inactive: all other assays above

NCCOCCO
not listed: [8] | [9] | [10]
inactive: all other assays above

C=C[C@H]1CN2CC[C@H]1C[C@H]2[C@H](O)c1ccnc2ccc(OC)cc12
inactive: [2] | [3] | [9] | [4] | [5]

C=C[C@H]1CN2CC[C@H]1C[C@@H]2[C@@H](O)c1ccnc2ccc(OC)cc12
inactive: [2] | [3] | [9] | [4] | [5]

CN(C)CCCN1c2ccccc2Sc2ccc(Cl)cc21
active: [2] 48.6 µM | [3] 54.5 µM | [4] 48.6 µM and 26.6 µM | [5] 49 µM
inactive: [10] | [6] | [7] | [8]

O=C1CCc2ccccc2O1
not listed: [9] | [10]
inactive: all other assays above

Nc1ccc(O)c(N)c1
304 nM (active) and inactive: [6]
active: [8] 54.1 µM
not listed: [1]
inactive: all other assays above

O=Cc1ccccc1C=O
inactive: [1] | [4] | [5]
38.6 µM (active) and inactive: [8]

FC(F)(F)C(Cl)Br (stereo not given)
not listed: [9] | [10]
inactive: all other assays above

C1CN(SSN2CCOCC2)CCO1
active: [6] 53.9 µM | [5] 54.4 µM
inactive: [1] | [2] | [7] | [8]

Reference: PubChem BioAssay (Tox21)
